Assay outcomes from PubChem BioAssay.
Sampled rows, rich in hits. Any-hit rate of the full collection: about 2.7%.
Akt phos inh: Akt phosphorylation inhibition; hit rate 0.32% among 360,000; Neuro2A IGF-stimulated pAkt S473 HTRF, 20 min; active compounds read low; activity change, % for hits at 50 µM; AID 651550; in the data active = activity change below about -80%; inconclusive = mostly about -51% to -80%; note: % is set by controls: 0 for no effect and ±100 for the full control effect
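Neuro2A cells (4,500/well, DMEM with 0.5% FBS) were treated with compound at a single 50 µM final concentration, stimulated with 6 nM IGF for 20 min at 37 °C, and lysed. Phospho-Akt Ser473 was read by HTRF as 665/615 ratio ×10^4.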
gsp antagonist: antagonizes gsp, the McCune-Albright syndrome mutation | gsp-mutant cells, cAMP HTRF, 30 min | Potency, µM (highest dose often 76.9 µM), without a hit: top-dose activity change, negative = inhibition, most hits filed as inhibitors | hit rate 0.4% among 340,000 | AID 624288; calls by dose curve; cell line not stated here;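 note: intracellular cAMP measured with PDE inhibitor Ro 20-1724 present during compound exposure; potency is the fitted concentration of half-maximal effect; % is set by controls: 0 for no effect and ±100 for the full control effect; nearly all actives have a fitted effect of over 65% in size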
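Cells in G418 medium, seeded 16-24 h, 37C; buffer exchange to DPBS + 1 mM CaCl2, 0.5 mM MgCl2, 0.05% BSA; cpds in DMSO + […] (300 uM stock), 30 min 37C; HTRF cAMP detection.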
RXFP1 ag: activates the human relaxin receptor RXFP1; HEK293T-RXFP1 cAMP TR-FRET, 30 min; response scale: percent of porcine relaxin response, buffer zero; Potency, µM (doses to about 57.5 µM), inactives show top-dose activation, hits mostly activators; hit rate 0.3% among 370,000; active = well fitted activation curve with a large enough effect; inconclusive = small, poorly fitted or top-dose-only effect; note: potency is the fitted concentration of half-maximal effect; % is set by controls: 0 for no effect and ±100 for the full control effect; nearly all actives have a fitted effect of over 60% in size
Target sequence (Q9HBX9 whole entry, looked up): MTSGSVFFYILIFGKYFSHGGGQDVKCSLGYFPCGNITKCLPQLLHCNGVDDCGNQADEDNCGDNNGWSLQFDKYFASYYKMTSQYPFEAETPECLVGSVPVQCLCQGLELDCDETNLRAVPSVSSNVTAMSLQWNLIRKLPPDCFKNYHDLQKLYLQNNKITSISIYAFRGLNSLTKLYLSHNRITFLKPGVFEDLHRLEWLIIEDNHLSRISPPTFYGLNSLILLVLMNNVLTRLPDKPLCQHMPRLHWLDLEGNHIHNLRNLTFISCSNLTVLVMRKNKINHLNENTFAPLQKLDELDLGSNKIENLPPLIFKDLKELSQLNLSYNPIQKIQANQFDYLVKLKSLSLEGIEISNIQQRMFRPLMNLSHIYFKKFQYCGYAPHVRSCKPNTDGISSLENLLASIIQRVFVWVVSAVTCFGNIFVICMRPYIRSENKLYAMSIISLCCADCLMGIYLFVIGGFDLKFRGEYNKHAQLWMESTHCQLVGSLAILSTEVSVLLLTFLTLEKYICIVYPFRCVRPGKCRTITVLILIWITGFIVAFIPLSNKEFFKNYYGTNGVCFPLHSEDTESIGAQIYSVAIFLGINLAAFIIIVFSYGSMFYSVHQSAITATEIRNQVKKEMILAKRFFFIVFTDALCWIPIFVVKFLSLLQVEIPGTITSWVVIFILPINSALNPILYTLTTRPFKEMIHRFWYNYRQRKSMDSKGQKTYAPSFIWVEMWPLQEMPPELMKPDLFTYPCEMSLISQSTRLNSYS
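HEK293 cells stably expressing RXFP1, treated 30 min at 37C with compounds plus PDE4 inhibitor Ro 20174; cAMP measured by HTRF TR-FRET. Normalized to buffer and 29 nM porcine relaxin; EC50 by Hill fit.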
RXFP1 antag: blocks the human relaxin receptor RXFP1; Q9HBX9; HEK293-RXFP1, relaxin-stimulated cAMP HTRF, 30 min; active compounds read low; activity change, negative = inhibition, % at 57.5 µM; hit rate 0.59% among 350,000;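 active = activity change of -60% or lower, but not beyond a set lower limit; inconclusive = change between -60% and -40%, or beyond the set limit; inactive = change above -40%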; note: % is set by controls: 0 for no effect and ±100 for the full control effect
gsp ag: agonists of gsp mutant (McCune-Albright syndrome) | hit rate 0.13% among 340,000 | Potency, µM (top dose mostly 76.9 µM), inactives show top-dose activation (cAMP increase), usual class: activators | gsp mutant cells, cAMP HTRF, 30 min | AID 624287; active = well fitted activation curve with a large enough effect; inconclusive = small, poorly fitted or top-dose-only effect, or another doubt; inactive = no such curve, though single readings can be large or run the other way; cell line not stated here;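 note: phosphodiesterase inhibitor Ro 20-1724 added with compounds to block cAMP breakdown; potency is the fitted concentration of half-maximal effect; nearly all actives have a fitted effect of over 60% in size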
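Cells in DMEM/10% FBS with G418 were pretreated with compounds in DMSO plus […] (300 uM stock) for 30 min at 37C. cAMP was measured by HTRF (cAMP-d2 plus anti-cAMP antibody-K) after 30 min at room temperature.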
ClpP mod: qHTS Assay for Activators of ClpP; AID 651965, 2013; purified B. subtilis ClpP, FRET peptide cleavage, 20 min; Potency, µM (top dose mostly 57.5 µM), without a hit: at the top dose activity change, negative = active; ATP-dependent Clp protease proteolytic subunit (Bacillus subtilis (strain 168)), P80244; hit rate 1.9% among 340,000; active = well fitted falling curve with a large enough effect; inconclusive = small, poorly fitted or top-dose-only effect; inactive = no such curve, though single readings can be large or run the other way; note: potency is the fitted concentration of half-maximal effect; the source files actives as falling curves though it sought activators and does not explain the sign; nearly all actives have a fitted effect of over 65% in size
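Purified B. subtilis ClpP, 10 microg/mL final in Tris/HCl pH8 with KCl, BSA, glycerol and Tween-20, cleaved an Abz/nitrotyrosine-quenched decapeptide. Fluorescence (ex 320, em 430) was read at 0 and 20 min at room temperature. Delta was normalized to 5.8 microM ADEP and DMSO/no-enzyme controls.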
* = called active by the depositor; i = inactive; ? = inconclusive; · = no result shown; [ ] = dose if it differs, or a comment.

SMILES	Akt phos inh	gsp antagonist	RXFP1 ag	RXFP1 antag	gsp ag	ClpP mod
CCn1c(=O)n(CC)c2cc(N3CCCC3)c(NC(=O)c3ccc(F)cc3)cc21	i	?	1%	3	-18%	-1%
CN(C)c1ccc(NC(=O)N2CCOCC2)cc1	i	?	0%	-69*	0%	-2%
O=Cc1ccccc1-n1cccn1	i	4%	0%	0	12%[15.4 µM]	·
CC(=O)OC[C@H]1O[C@@H](Sc2cccc3cccnc23)[C@H](OC(C)=O)[C@@H](OC(C)=O)[C@H]1OC(C)=O	i	5%	1%	-10	-3%[15.4 µM]	4µM*
CCOc1ccccc1CNc1nc2nc(C)c(CC(=O)OC)c(=O)n2[nH]1	·	·	-3%	-6	·	-11%
CCC(C)NC(=O)/C(=C/c1ccco1)c1ccccc1 (configuration not stated)	i	-9%	0%	-21	-37%	25µM*
O=C(Nc1cc(Cl)cc(Cl)c1)c1cc(S(=O)(=O)NC2CCCC2)ccc1F	·	·	1%	-17	·	-2%
CCC(C)(C)n1nnnc1C(C(C)C)N(Cc1ccco1)Cc1cc2cc3c(cc2[nH]c1=O)OCO3 (configuration not stated)	i	-17%	0%	3	-9%	32µM*
COc1cc(NC(=O)COC(=O)c2ccccc2SCC(=O)N2CCCC2)cc(OC)c1	i	-23%	0%	-7	-43%	-3%
O=C(NCc1nnc2c(C(F)(F)F)cc(Cl)cn12)c1ccc(Br)o1	i	14%	?	20	13µM*	·
COc1ccc(OC)c(NC(=O)c2cc(S(=O)(=O)N3CCCC3)cn2C)c1	i	-2%	3%	-37	12%	5%
O=C(NCCc1ccccc1)C1CCN(Cc2cccc3ccccc23)CC1	i	15%	1%	-11	46%[15.4 µM]	16µM*
COc1ccc(-c2cc(C(F)(F)F)n3nc(C(=O)O)cc3n2)cc1OC	i	3%	1%	-9	-1%	-1%
CCCCC(=O)OCc1nc2ccccc2s1	i	0%	-1%	-17	-7%[15.4 µM]	16µM*
O=C(c1ccc2nc3ccccc3c(=O)n2c1)N1CCN(Cc2ccc3c(c2)OCO3)CC1	i	1%	4%	-3	11%	20µM*
CC(C)c1ccc(C(=O)N(c2ccccn2)C(C)c2ccco2)cc1 (configuration not stated)	i	-18%	-2%	1	-34%	1%
CC(=O)N[C@H]1[C@H]([C@H](O)[C@H](O)CO)OC(C(=O)O)=C[C@@H]1N=C(N)N	·	·	·	-3	·	·
Cc1ccnc(NC(=O)C2CCN(S(=O)(=O)c3ccc(Cl)c(C(F)(F)F)c3)CC2)c1	i	-13%	0%	-35	2%[15.4 µM]	32µM*
NS(=O)(=O)c1ccc(CCn2c(=S)[nH]c3ccccc3c2=O)cc1	i	0%	0%	-64*	-23%[15.4 µM]	·
CCN(CC)c1ccc2cc(-c3nc(-c4ccccc4F)no3)c(=O)oc2c1	·	·	0%	1	·	25µM*
CN1C[C@H]2c3ccccc3Oc3ccc(Cl)cc3[C@@H]2C1	·	·	·	-16	·	·
CCOC(=O)c1cc(-c2ccc(OC)cc2)n(CCC(=O)NCCc2ccccc2)c1C	·	·	0%	-62*	·	-3%
COc1ccc(NC(=O)CCCn2c(=O)[nH]c3ccccc3c2=O)cc1	-110%*	15%	0%	-11	0%	-6%
O=C(O)c1ccc(CNc2ccccc2C(=O)O)cc1	i	13%	-1%	-4	0%	32µM*
c1ccc(-c2nn3c(Cn4nnc5ccccc54)nnc3s2)cc1	i	3%	11%	-4	?	-8%
SMILES	Akt phos inh	gsp antagonist	RXFP1 ag	RXFP1 antag	gsp ag	ClpP mod
CN(C(=O)c1cc(-c2ccccc2)on1)C1CCCCC1	i	-7%	-4%	-10	3%[15.4 µM]	·
COc1cccc(C(=O)c2c[nH]c(C(=O)NCc3ccco3)c2)c1	-112%*	-13%	1%	-9	?	-2%
O=C(Cc1ccc([N+](=O)[O-])cc1)NCc1cccnc1	i	1%	5%	10	4%[15.4 µM]	-10%
N#Cc1c(N)n(CCCN2CCOCC2)c2nc3ccccc3nc12	i	12%	10%	2	10%	4.5µM*
Cc1ccc(O)c(-c2cc(C(F)(F)C(F)F)nc(-c3ccccc3)n2)c1	i	4%	3%	0	19%	25µM*
CN1CCN(c2cc(N3CCN(C(=O)c4ccco4)CC3)c3c4c(onc24)-c2ccccc2C3=O)CC1	i	-23%	2%	-20	-34%	1%
Cc1cc(C)c(S(=O)(=O)n2cnc(C)c2)c(C)c1	·	·	1%	-5	·	2%
Fc1ccc(Nc2nnc(-c3ccncc3)s2)cc1Cl	i	·	·	·	·	-11%
COc1ccc(N2C(=O)C3CCCN3C2c2cccc(Br)c2)cc1 (configuration not stated)	i	-1%	1%	9	-47%	-1%
OC(c1ccc(-c2ccccc2)cc1)c1ncc(-c2cccc(F)c2)[nH]1 (configuration not stated)	i	·	·	·	·	-9%
COc1ccc2nc(N3CCOCC3)cc(C)c2c1	i	8%	0%	2	-23%	13µM*
CCN(CC)c1ccc(C2CC(=O)Nc3cc(OC)c(OC)cc32)cc1 (configuration not stated)	i	-8%	5%	-5	2%	1%
CC(C)(C)c1ccc(C(=O)/C(C#N)=C/c2cccs2)cc1	i	-10%	3%	-87*	6%	·
O=C(c1ccc(F)cc1F)N1CCN(c2ncccn2)CC1	i	10%	1%	-5	?	-11%
O=C(CSc1ccc(Br)cc1)Nc1cccc(S(=O)(=O)N2CCOCC2)c1	i	-6%	-1%	-15	2%	-3%
COc1ccc2c(Sc3ccccc3)c(C(=O)NCCN(C)C)[nH]c2c1	·	·	-2%	-29	·	-3%
Cc1cc(O)cc(O)c1C(=O)Cc1cscn1	i	3%	2%	-1	-4%	28µM*
Cc1c(C)c2c(C)nn(-c3ccccc3)c2[nH]c1=O	-108%*	5%	1%	9	3%	3%
CCC1(CC)C(=O)C(C)(C)C(=O)OC1c1cccs1 (configuration not stated)	i	-2%	1%	-4	-33%	28µM*
CC(C)NS(=O)(=O)c1ccc2[nH]c3nc(SCC(=O)Nc4ccc(F)c(F)c4)nnc3c2c1	·	·	·	·	·	-1%
COc1cccc(OCCCn2c(-c3ccc(Cl)cc3)nc3ccccc3c2=O)c1	·	·	-2%	-3	·	1%
